Test results: PubChem BioAssay AID588519 (ICCB-Longwood Screening Facility, Harvard Medical School, 2011)
Out of some 150,000 compounds screened, about 1,000 (0.67%) were called active. This is one part of a sample in which actives are shown more often than they occur. Cut-off read from the data, not from the text of the source: active = % elongation below about 90%; inactive = the rest, inconclusive results apart.

Biological target: Genome polyprotein (Poliovirus type 1 (strain Mahoney)) (UniProt P03300)
Sequence (P03300 1749-2209 limits assumed): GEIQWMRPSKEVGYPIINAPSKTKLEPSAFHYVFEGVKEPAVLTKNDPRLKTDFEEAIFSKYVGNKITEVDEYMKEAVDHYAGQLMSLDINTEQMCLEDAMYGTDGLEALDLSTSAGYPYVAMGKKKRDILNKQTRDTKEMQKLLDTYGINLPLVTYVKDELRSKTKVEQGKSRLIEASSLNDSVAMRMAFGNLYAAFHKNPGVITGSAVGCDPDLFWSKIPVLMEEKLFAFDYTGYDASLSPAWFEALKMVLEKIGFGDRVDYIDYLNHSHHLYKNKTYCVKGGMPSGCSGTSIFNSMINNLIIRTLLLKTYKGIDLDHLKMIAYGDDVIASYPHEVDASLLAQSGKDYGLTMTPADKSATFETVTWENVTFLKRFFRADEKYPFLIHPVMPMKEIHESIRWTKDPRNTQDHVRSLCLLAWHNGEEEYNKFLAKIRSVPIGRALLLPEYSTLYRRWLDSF
Experiment: poliovirus RdRp elongation inhibitors, primary screen, biochemical, fluorescence polarization, total intensity (AID 588519); for z-score: compound at 16.7 µg/mL
Conditions: poliovirus polymerase elongation, stronger effect = lower value; for % elongation: compound at 16.7 µg/mL; for z-score: measured here: FP z-score
[1] = measured here: total intensity read-out

Row | SMILES | % elongation | z-score | % elongation [1] [%]
1 | CCOc1cc(C2C(C(=O)OC)=C(C)NC3=C2C(=O)c2ccccc23)ccc1O (stereo not given) | 112% (inactive) | 0.2 | 113
2 | CC(NC(=O)C1CCCN1C(=O)c1cccs1)c1ccc(-n2ccnc2)cc1 (stereo not given) | 100% (inactive) | -0.2 | 104
3 | N#CC1=C2Sc3ccccc3N2CC1=O | 97% (inactive) | -1 | 165
4 | Cc1nc(N(CC(=O)OC2CC(C)CCC2C(C)C)S(=O)(=O)c2ccc(N)cc2)c(C)n1N (stereo not given) | 102% (inactive) | 0.1 | 92
5 | Cc1cc(C(=O)COc2ccc(-n3ccnc3)cc2)c(C)n1-c1ccc2c(c1)OCO2 | 103% (inactive) | 0.1 | 107
6 | N#CSc1ccc(N)c(Br)c1 | 75% (active) | -3.8 | 83
7 | CCOC(=O)c1c(NC(=O)COc2cc(C)ccc2C(C)C)sc(C)c1C | 89% (active) | -2.6 | 88
8 | CN1/C(=C/C(=S)C(C)(C)C)Sc2ccccc21 | 84% (active) | -1.7 | 83
9 | CCN(C(=O)c1sc2nc3n(c(=O)c2c1C)CCCC3)c1ccccc1 | 100% (inactive) | -1.2 | 100
10 | CCn1c(=O)cc(O)c2ccccc21 | 115% (inactive) | 1.3 | 123
11 | Cc1ccc(NC(=O)C2C3C=CC4(O3)C2C(=O)N(CCCN2CCOCC2)C4C(=O)NC2CCCC(C)C2C)cc1Cl (stereo not given) | 101% (inactive) | 0.1 | 103
12 | CCOc1ccc2nc(NC(=O)c3ccccc3OC)sc2c1 | 99% (inactive) | -0.1 | 92
13 | O=C(C1CCN(S(=O)(=O)c2ccc3[nH]c4c(c3c2)CCCCC4)CC1)N1CCCC1 | 100% (inactive) | -1 | 97
14 | Cc1ccc(-c2nc(S(=O)(=O)c3ccc(C)cc3)c(N3CCCCCC3)o2)cc1 | 100% (inactive) | -1.6 | 104
15 | COc1ccc(C(C#N)OC(C)=O)c(OCc2ccccc2)c1OC (stereo not given) | 105% (inactive) | 0.2 | 102
16 | CCNC(=O)N1c2ccccc2Sc2ccccc21 | 101% (inactive) | 0.2 | 103
17 | COc1ccc(OC)c(C(=O)c2ccc(C(=O)O)cc2)c1 | 102% (inactive) | 0.4 | 100
18 | O=C1Nc2ccccc2N(c2ccccc2)N1 | 101% (inactive) | 0.4 | 105
19 | C=CCN1CCN(C(c2ccc(C)cc2)c2nnnn2C2CCCC2)CC1 (stereo not given) | 103% (inactive) | 0.4 | 102
20 | O=C(NNc1ncnc2ccccc12)c1ccncc1 | 106% (inactive) | 0.6 | 101
21 | NC(=O)c1cccc(N2C(=O)c3ccccc3C2=O)c1 | 105% (inactive) | 0.2 | 102
22 | CCN(CC(=O)Nc1ccc(S(=O)(=O)N2CCCC2)cc1)CC(=O)Nc1cccc(OC)c1 | 89% (active) | -1.2 | 88
23 | Cc1ccc(NC(=O)COc2ccccc2O)cc1C | 103% (inactive) | 0.1 | 104
24 | O=C(Nc1ccccc1I)C1CCCO1 (stereo not given) | 101% (inactive) | 0.2 | 100
25 | O=C(c1cccc(Cl)c1)N1CCN(CCc2ccncc2)CC1 | 21% (active) | -6.3 | 37
26 | CCC(=O)c1cn(CC(=O)N2CCCC2)c2ccccc12 | 107% (inactive) | 0.5 | 109
27 | CCn1c2ccccc2c2cc(CN3CCN(Cc4cccc(Cl)c4)CC3)ccc21 | 103% (inactive) | 0.1 | 108
28 | O=C(Oc1ccc(Br)cc1)c1ccco1 | 101% (inactive) | -0.3 | 105
29 | CSc1ccc(/C=N/NC(N)=S)cc1 | 98% (inactive) | -0.7 | 63
30 | O=C(/C=C/c1c(Cl)nc2sccn12)NCc1ccc2c(c1)OCO2 | 97% (inactive) | -0.6 | 102
